# MLLE-PAM2 inh: blocks PAM2 peptide binding to the PABP1 MLLE domain | inhibition, % at 20 µM | 0.36% of 360,000 active | P11940 | GST-MLLE / FITC-PAM2 fluorescence polarization; in the data active means inhibition above about 35%, passing the limit was not always enough;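 further: plate controls were DMSO wells with GST-MLLE for no effect and wells lacking GST-MLLE protein for full effect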
# eIF4H FP inh: inhibitors of RNA binding by human eIF4H | AID 2012 | inhibition, % at 35 µM | 0.94% of 290,000 active | Q15056 | eIF4H fluorescence polarization binding assay;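 further: calls also rest on retests at 20 µM and on dose response follow-up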
# PERK inh: human PERK inhibition, primary cell-based screen. 0.17% of 220,000 active. inhibition, % at 5.6 µM. Q9NZJ5. CHO PERK-DD fusion, SEAP luminescence translation reporter;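 active means inhibition above the mean inhibition of all tested compounds plus 3 SD, set separately per screening campaign, cut at about 2.9% in these data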;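 further: PERK kinase domain activated by AP20187 dimerizer at 100 nM; 0% = DMSO with dimerizer and 100% = rapamycin at 8.4 µM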
# PABP polyA inh: blocks human PABP binding to poly(A) RNA; fluorescence polarization; inhibition, % at 35 µM; 1% of 290,000 active; AID 2014;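 further: calls also rest on retests at 20 µM and on dose response follow-up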
# eIF4E 4G PPI: blocks eIF4E binding to eIF4G; AID 782; P63073+Q04637; TR-FRET eIF4E-eIF4GI(517-606) binding, 2 h; inhibition, % at 21.7 µM; 0.37% of 220,000 active;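 active means inhibition above about 30%, limit read from the data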;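 further: 0% = full FRET control wells and 100% = background wells lacking eIF4GI fragment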
# An asterisk follows results filed as active; / = no result given; [ ] = dose if it differs, or a comment. Shown are actives, neighbours in structure and some others; about 1.6% of the full set was active somewhere. Unless noted, how the calls were made is not given here.
SMILES,MLLE-PAM2 inh,eIF4H FP inh,PERK inh,PABP polyA inh,eIF4E 4G PPI
COc1ccccc1N1CCN(S(=O)(=O)CCNC(=O)C2CC2)CC1,-11,/,/,/,/
NS(=O)(=O)c1ccc(CCNC(=O)COC(=O)C2CCCN2C(=O)c2cccs2)cc1 (stereo unspecified),1,-3,3.3*,-3,-1
S=C(Nc1ccccn1)NC1CCCC1,-31,-1,2,-6,-3
CC1(OC(=O)CCc2ccccc2)C(=O)C=C2C=C(c3ccc(C#N)cc3)N(Cc3ccccc3)C=C2C1=O (stereo unspecified),-12,42,/,15,0
CCSCc1nnc(SCC(=O)c2ccc(OC)cc2)n1C,17,-8,0,-7,-9
Oc1c(Br)cc(/C=N/n2c(-c3ccccc3)n[nH]c2=S)c(Br)c1O,/,85*,/,90*,/
COc1ccc(C(=O)O)cc1NC(=S)NC(=O)/C=C/c1ccc(C(C)C)cc1,39*,-4,/,-4,/
O=C(NNC(=S)NC(=O)c1ccccc1)c1ccc([N+](=O)[O-])cc1,30,0,/,-3,/
C=CCc1cccc(C=Nc2cc(Br)ccc2O)c1O,2,78*,1,-4,12
O=C(O)CSc1nnc(-c2ccc(Cl)cc2)n1-c1ccccc1,-142,7,/,5,/
CC1=CC2=NC(=O)CC(C)(C(=O)N(CC(=O)NC3CCCC3)Cc3ccc(Cl)cc3)N2C=C1 (stereo unspecified),11,3,/,5,/
O=C(N/N=C/c1ccoc1)c1cc(O)cc(O)c1,-7,96*,/,74*,/
O=C(OCc1nnc(-c2ccc([N+](=O)[O-])cc2)o1)C1CCN(C(=O)c2ccc(Cl)cc2)CC1,-9,/,/,/,/
C=CCn1c(SCC(=O)c2cc(C)n(C(C)COC)c2C)nc2sc(C)c(C)c2c1=O (stereo unspecified),40*,-13,0,4,7
COc1ccc(CCC(=O)Nc2ccccc2C(F)(F)F)cc1,-2,80*,0,18*,4
CCOC(=S)SCc1cn2cccc(C)c2n1,39*,56,0,127,2
O=C(NC(=S)N1CCCc2ccccc21)c1ccco1,33,-3,1,40,0
Cn1c(=O)c2c(nc3n2CCS3)n(C)c1=O,0,-5,1,-5,1
O=C(CSc1nc2ccccc2c2c1CCCC2)N1CCOCC1,1,-3,/,20,/
Cc1ccc(N2CSC3=C(C#N)C(c4cccs4)CC(=O)N3C2)cc1 (stereo unspecified),-30,61*,2,82*,1
O=C(CN(c1ccc(F)cc1)S(=O)(=O)c1ccccc1)NCc1ccco1,-5,12,0,-1,3
Cc1ccc(-c2nc3s/c(=C\c4ccco4)c(=O)n3n2)cc1,-33,82*,1,45*,0
O=C(O)CSc1c2ccccc2cc2ccccc12,38*,-1,/,20,/
C[C@H]1c2cccc(O)c2C(O)=C2C(=O)C3(O)C(O)=C(C(N)=O)C(=O)[C@@H](N(C)C)[C@@H]3[C@@H](O)[C@@H]21 (stereo partly specified),1,/,/,/,/
O=c1cc(CO)oc(C(Nc2ccccn2)c2ccsc2)c1O (stereo unspecified),/,71*,1,48*,3
SMILES,MLLE-PAM2 inh,eIF4H FP inh,PERK inh,PABP polyA inh,eIF4E 4G PPI
c1coc(-c2nc3ccccc3s2)c1,3,/,/,/,/
CCOC(=O)COc1ccc2c(C#N)c3ccccn3c2c1,43*,83,1,-1,2
O=c1c2c([N+](=O)[O-])cc([N+](=O)[O-])cc2sn1Cc1ccccc1,33,-1,/,16,/
CCOc1cc2c(C#N)c(N3CCCCC3)nc(N)c2c(N)n1,-37,127,-1,120,1
Cc1sc(NC(=S)Nc2ccc(F)cc2)c(C(N)=O)c1C,35*,4,0,4,-3
Cc1ccc(S(=O)(=O)N2CCCCC2)cc1NC(=O)CNCc1ccco1,2,83*,1,2.4*,-5
Fc1ccc(NC(=S)N2CCCC2)cc1,-93,/,2,/,/
COc1ccc(N2CSC3=C(C#N)C(c4cccs4)CC(=O)N3C2)cc1 (stereo unspecified),-41,15*,1,62*,47*[fluorescence artefact?]
Cc1cc(=O)[nH]c(N/N=C/c2cccc(Br)c2)n1,-25,1,/,-3,/
O=C(CCS(=O)(=O)c1ccccc1)N1CCOCC1,17,-8,0,5,-7
